{
  "source": "the supplement of paper PMC3898565",
  "note": "± gives the uncertainty stated by the source.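 Note: viable cell number estimated from Alamar Blue fluorescence read at 560/90, part of a single-dose primary screen of an FDA-approved drug library.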",
  "data": [
    {"tested_on": "U87", "assay": "cell viability relative to vehicle control; higher = less growth inhibition (less active)", "conditions": "10 µM; 72 h", "units": {"cell viability": "%"}, "values": [
      {"smiles": "CCN1CCC[C@H]1CNC(=O)c1c(O)c(Cl)cc(Cl)c1OC", "note": "[Raclopride]", "cell viability": "99.9 ± 6.5"},
      {"smiles": "C[C@]12CCC(=O)C=C1CC[C@@H]1[C@@H]2C(=O)C[C@@]2(C)[C@H]1CC[C@]2(O)C(=O)CO", "cell viability": "102 ± 2.8"},
      {"smiles": "Cc1c(C(=O)NN2CCCCC2)nn(-c2ccc(Cl)cc2Cl)c1-c1ccc(I)cc1", "cell viability": "106 ± 1.3"},
      {"smiles": "CC(=O)O[C@H]1C[C@@H]2CC[C@@H]3[C@H](CC[C@@]4(C)[C@H]3C[C@H]([N+]3(C)CCCCC3)[C@@H]4OC(C)=O)[C@@]2(C)C[C@@H]1N1CCCCC1", "cell viability": "103.2 ± 0.3"},
      {"smiles": "NC(N)=Nc1nc(CSCC/C(N)=N/S(N)(=O)=O)cs1", "cell viability": "98.4 ± 9.8"},
      {"smiles": "COc1ccccc1OCCNCC(O)COc1cccc2[nH]c3ccccc3c12", "note": "(configuration not stated) [Carvedilol]", "cell viability": "105 ± 2.2"},
      {"smiles": "Cc1c(OCC(F)(F)F)ccnc1C[S+]([O-])c1nc2ccccc2[nH]1", "note": "(configuration not stated)", "cell viability": "104.7 ± 0.78"},
      {"smiles": "C[C@H]1COc2c(C3(N)CC3)c(F)cc3c(=O)c(C(=O)O)cn1c23", "cell viability": "101.8 ± 0.5"},
      {"smiles": "CCCc1c(OCCCCc2nnn[nH]2)ccc(C(C)=O)c1O", "cell viability": "104 ± 1.5"},
      {"smiles": "CN1CCCCC1CCN1c2ccccc2Sc2ccc([S+](C)[O-])cc21", "note": "(configuration not stated) [Mesoridazine]", "cell viability": "105 ± 2.8"},
      {"smiles": "O=C(O[C@H]1[C@H](Oc2ccccc2COC(=O)C2(O)C=CCCC2=O)O[C@H](CO)[C@@H](O)[C@@H]1O)c1ccccc1", "note": "(some centres not stated)", "cell viability": "104 ± 2.2"},
      {"smiles": "C[C@]12CC[C@@H]3c4ccc(O)cc4CC[C@H]3[C@@H]1CC[C@@H]2O", "cell viability": "97.2 ± 2.4"},
      {"smiles": "C[C@@H](c1ncncc1F)[C@](O)(Cn1cncn1)c1ccc(F)cc1F", "cell viability": "106 ± 1.7"},
      {"smiles": "N[C@@H]1CONC1=O", "cell viability": "96.3 ± 5"},
      {"smiles": "COc1ccc2c(c1)c(CC(=O)O)c(C)n2C(=O)c1ccc(Cl)cc1", "note": "[Indomethacin]", "cell viability": "105.6 ± 0.41"},
      {"smiles": "C[C@]12C=CC(=O)C=C1CC[C@@H]1[C@@H]2[C@@H](O)C[C@@]2(C)[C@H]1CC[C@]2(O)C(=O)COC(=O)CCC(=O)O", "cell viability": "104 ± 0.49"},
      {"smiles": "COC(=O)C1=C(C)NC(C)=C(C(=O)OC)C1c1ccccc1[N+](=O)[O-]", "cell viability": "105 ± 1.4"},
      {"smiles": "CCC1=C(C)CN(C(=O)NCCc2ccc(S(=O)(=O)NC(=O)N[C@H]3CC[C@H](C)CC3)cc2)C1=O", "cell viability": "105 ± 2.2"},
      {"smiles": "CC[C@]1(O)C[C@H]2CN(CCc3c([nH]c4ccccc34)[C@@](C(=O)OC)(c3cc4c(cc3OC)N(C=O)[C@H]3[C@@](O)(C(=O)OC)[C@H](OC(C)=O)[C@]5(CC)C=CCN6CC[C@]43[C@@H]65)C2)C1", "cell viability": "25.9 ± 3.1"},
      {"smiles": "CCOC(=O)[C@H](CCc1ccccc1)N[C@@H](C)C(=O)N1[C@H](C(=O)O)C[C@@H]2CCC[C@@H]21", "cell viability": "101 ± 1.5"},
      {"smiles": "CCCCCCCCCCC[C@@H](C[C@@H]1OC(=O)[C@H]1CCCCCC)OC(=O)[C@H](CC(C)C)NC=O", "cell viability": "103 ± 3.9"},
      {"smiles": "CCCCC[C@H](O)/C=C/[C@H]1[C@H](O)CC(=O)[C@@H]1CCCCCCC(=O)O", "note": "[Prostaglandin E1]", "cell viability": "105.7 ± 0.69"}
    ]}
  ]
}
